Hits are enriched below; roughly 6% of the tested compounds scored in any of these assays.
D1 PAM – potentiators of human D1 dopamine receptor | potentiation, % at 10 µM | HEK293 TREx D1 cells, calcium flux, dopamine EC20 potentiation | hit rate 0.036% among 360,000; in the data active means potentiation above about 30%; further: 0% is about no effect
DRD3 agonist – D3 dopamine receptor (human) agonism; D3R DiscoveRx beta-arrestin cells, luminescence, 90 min; max activation, %; hit rate 0.58% among 410,000; in the data active means max activation above about 30%; further: 0% is about no effect
Target sequence (P35462 whole entry, looked up): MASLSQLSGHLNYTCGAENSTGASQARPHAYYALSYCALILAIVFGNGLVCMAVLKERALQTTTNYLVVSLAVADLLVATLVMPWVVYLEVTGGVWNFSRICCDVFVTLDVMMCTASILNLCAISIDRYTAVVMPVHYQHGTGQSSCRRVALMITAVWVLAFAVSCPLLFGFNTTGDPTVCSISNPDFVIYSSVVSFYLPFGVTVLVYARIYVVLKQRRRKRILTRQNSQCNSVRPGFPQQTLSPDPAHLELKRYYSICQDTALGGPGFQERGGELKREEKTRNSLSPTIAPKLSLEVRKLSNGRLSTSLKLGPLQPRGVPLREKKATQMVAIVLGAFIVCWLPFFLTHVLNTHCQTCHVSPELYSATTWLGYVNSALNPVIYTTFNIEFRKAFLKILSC
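Agonist mode: compounds and dopamine controls were applied to plated cells for 90 min at 37 degrees C after an overnight attachment at 1500 cells/well. Luminescent read-out followed 30 - 60 minutes at room temperature with DiscoveRx detection reagent.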
D1 antag – human D1 dopamine receptor antagonism | AID 504652 | hit rate 3.2% among 360,000 | activity change, negative = inhibition, % at 10 µM | HEK293 TREx D1 cells, calcium flux, dopamine EC80; hits give low values; in the data active means activity change below about -30%; further: on the % scale 0 is the no-effect control and ±100 the full control effect
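Inducible Hek293 Trex D1 cells (tetracycline, overnight, 30 C). Calcium dye 30–90 min RT. Antagonist mode: EC80 dopamine added after 180 s compound read.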
DRD3 antagonist – D3 dopamine receptor (human) antagonism; P35462; D3R cells, DiscoveRx beta-arrestin luminescence, antagonist mode; hits give low values; hit rate 2.5% among 360,000; max response, negative = inhibition, %; AID 652054; in the data active means max response below about -50%; inconclusive means no clear call, values can overlap the other calls; further: on the % scale 0 is the no-effect control and ±100 the full control effect
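Cells plated overnight at 1500 cells/well, then exposed to library compounds with dopamine controls for 90 minutes at 37 degrees C. DiscoveRx reagent added for 30–60 minutes at room temperature; luminescence read, quantitative HTS format.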
D1 agonist – human D1 receptor agonism. hit rate 1% among 360,000. HEK293 T-REx D1 cells, calcium flux, agonist mode. activation, % at 2 µM; in the data active means activation above about 30%; further: 0% is about no effect
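Inducible HEK293 T-REx D1 cells, force-coupled to calcium signalling, were plated at 4000 cells/well with tetracycline and held overnight at 30 C. After no-wash calcium dye loading, compound-evoked calcium rise over 180 s flagged agonists.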
An asterisk follows results filed as active; u = inconclusive; x = not tested or not shown; ! = repeats disagree.

SMILES	D1 PAM	DRD3 agonist	D1 antag	DRD3 antagonist	D1 agonist
Cc1ccc(C)c(NC(=O)CCc2ccc(C)o2)c1	-5.2	-0.3	-1.0	-10.0	1.6
CCCCNC(=O)c1nc(-c2cnc(C)cn2)oc1-c1ccc(Cl)cc1	x	-1.0	x	4.5	x
CCOc1ccc(-c2cc3c(=O)n(CC(=O)Nc4c(C)cccc4C)ccn3n2)cc1	-1.1	-8.6	-17.6	x	-0.8
COc1ccc(C(CNC(=O)c2ccc(OC)c(S(=O)(=O)N3CCCC3)c2)N2CCCC2)cc1 (configuration not stated)	-0.2	-23.1	-6.2	-82.6*	-0.2
CCOC(=O)C1CCN(C(c2cccc(OC)c2)c2sc3nc(C)nn3c2O)CC1 (configuration not stated)	-9.4	-8.3	-30.6*	12.2	-0.1
O=C(Nc1ccc(S(=O)(=O)Nc2ncccn2)cc1)c1cccc([N+](=O)[O-])c1	x	2.1	x	-0.4	x
O=[N+]([O-])c1ccc(C(O)CN2CCN(c3ccccc3)CC2)cc1 (configuration not stated)	2.4	34.4*	-0.7	2.4	5.5
O=C(CN1CCCCC1)Nc1ccc(S(=O)(=O)NC2CCCCC2)cc1	-6.3	-8.5	-8.3	-50.6*	10.9
Cc1cc(NC(=O)C2CCCC2)n(-c2nc3ccccc3[nH]2)n1	-6.8	33.5*	23.9	u	3.5
CCOC(=O)c1c(CN2CCOCC2)oc2ccc(OC)cc12	-4.7	-2.9	-45.2*	0.0	2.4
CC(Oc1ccccc1)C(=O)Nc1nnc2n1CCS2 (configuration not stated)	-4.6	-2.7	3.5	x	0.0
CN(c1ccccc1)S(=O)(=O)c1cccc(NC(=O)CCNC(=O)c2ccccc2)c1	-9.8	-0.3	-43.3*	1.3	-0.2
O=C(CCn1c(=O)[nH]c2ccsc2c1=O)N1CCN(c2cccc(Cl)c2)CC1	-6.7	-0.1	-49.5*	14.1	0.7
O=C(CCNC(=O)c1ccc([N+](=O)[O-])cc1)Oc1ccc(F)c(F)c1	x	-1.1	x	u	x
COCCn1c(C)cc(O)c(C(c2ccc(Cl)cc2)N2CCN(c3ccccc3)CC2)c1=O (configuration not stated)	0.8	-15.2	-11.9	x	-0.9
O=C(CSC(=S)N1CCCCC1)Nc1nc(-c2ccccc2)c(-c2ccccc2)o1	6.0	-40.2	-4.3	-51.8*	0.8
CCN(C1CCCCC1)S(=O)(=O)c1ccc(S(=O)(=O)N2CCN(CCC#N)CC2)cc1	3.0	-3.0	1.0	-53.3*	-2.7
COc1cccc(C(=O)N2CCN(Cc3cc(Br)ccc3OC)CC2)c1	2.4	-1.2	-7.9	-83.6*	0.4
Cc1cc(OC2CCCCC2)nc(NCc2ccccc2)n1	7.0	-7.2	15.1	-0.5	2.4
O=[N+]([O-])c1cccc(S(=O)(=O)Nc2ccccn2)c1	x	0.5	x	2.1	x
Cc1c(-c2ccc(Cl)cc2)c(=O)oc2c(CN3CCN(CCO)CC3)c(O)ccc12	-3.2	-6.0	2.9	x	-1.2
CC1(C)CO[C@@H](CC(=O)O)CN1	x	7.4	x	x	x
C=CCC(CC=C)(CNC(=O)C(=O)Nc1ccc(C(=O)OCC)cc1)c1ccccc1	-1.5	5.0	4.9	x	15.0
CN1C(=O)/C(=C\C=C2/CCCN2C)N(C)C1=S	-4.7	3.6	3.4	-10.9	2.2
CCOC(=O)C1=C(COC(=O)COc2ccc(Br)cc2)NC(=O)NC1C (configuration not stated)	0.9	0.2	0.3	0.8	3.4
SMILES	D1 PAM	DRD3 agonist	D1 antag	DRD3 antagonist	D1 agonist
C[C@@H]1CN([C@H](C)CO)S(=O)(=O)c2ccc(Br)cc2O[C@@H]1CN(C)C(=O)NC1CCCC1	x	-10.1	x	-24.6	x
NS(=O)(=O)c1ccc(S(=O)(=O)N2CCCC(c3ccccc3)C2)cc1 (configuration not stated)	x	-5.6	x	u	x
COc1ccc(OC)c(NC(=O)N2CCCC(C(=O)c3ccccc3OC)C2)c1 (configuration not stated)	-8.4	-8.3	-36.3*	-22.2	1.2
CCCCCC(=O)Nc1ccc(NC(=O)c2cc3ccccc3o2)c(OC)c1	-1.4	-10.7	-7.7	x	1.4
Cc1ccc(NC(=O)C2CCN(S(=O)(=O)c3ccc4c(c3)CCCC(=O)N4)CC2)c(Cl)c1	-3.1	7.7	-0.5	x	2.2
COC(=O)[C@@H](NC(=O)c1ccc(OC2CCN(Cc3ccccn3)CC2)cc1)C(C)C	-1.4	-3.3	1.2	-25.3	4.2
Clc1ccc2c(N3CCOCC3)ccnc2c1	-2.2	1.3	-3.1	-3.8	2.9
CCN(CC)S(=O)(=O)c1ccc(Cl)c(NC(=O)COc2ccc(OC)cc2)c1	1.4	15.3	-31.4*	8.5	8.4
CCN(CC)CCCN(Cc1cc2ccc(C)c(C)c2[nH]c1=O)C(=O)NC1CCCCC1	-6.5	-54.9	14.5	-56.7*	0.3
Cc1cc2nc(C3CCN(CC4COc5ccccc5O4)CC3)[nH]c2cc1C (configuration not stated)	-1.2	-1.0	-4.3	-50.2*	5.3
CC(=O)N1CCC(N(C(=O)Nc2ccc(C)c(F)c2)C(C)C)CC1	1.9	1.2	-48.0*	x	-2.1
Cc1nn(Cc2ccccc2Cl)c2sc(C(=O)Nc3nccs3)cc12	-1.8	31.8*	-20.1	-9.1	0.7
OC(CC#CCN1CCOCC1)(c1ccccc1)c1ccccc1	-6.8	-7.4	-30.6*	6.4	-2.9
COC(=O)c1c(NC(=O)c2nc(SCc3ccc(C)cc3)ncc2Cl)sc2c1CCCC2	1.2	12.8	-0.6	x	0.6
Cn1c(Cn2c(=O)sc3ccccc32)nnc1SCC(=O)NCc1ccc(F)cc1	-1.1	-0.8	2.4	-15.8	2.0
Nc1ccc2c(c1)N1CCN=C1S2	-6.1	-1.5	-8.9	-64.4*	0.9
N#CCCN(Cc1cccnc1)S(=O)(=O)c1ccc(S(=O)(=O)N2CCCCCC2)cc1	-1.7	-1.4	-18.6	0.4	5.6
Cc1ccccc1NS(=O)(=O)c1ccc(C(=O)N2CCC2)cc1	5.3	-11.3	-62.8*	-19.0	-1.0
Cc1ccccc1OCCCC(=O)NCc1ccco1	-6.4	2.2	23.0	-123.2*	1.8
Cc1ccc(C)c(N2CCN(CC3CC=CCC3)CC2)c1 (configuration not stated)	2.7	-29.0	22.6	-72.9*	1.0
COc1cccc2sc(N3CCN(C(=O)CCS(=O)(=O)c4ccc(F)cc4)CC3)nc12	-2.2	6.3	x	x	6.8
CCOc1ccc(NC(=O)Cn2c(=O)cc(C)c3c(C)nn(-c4cccc(Cl)c4C)c32)cc1	-2.7	-13.9	2.7	x	3.8
CC1(Oc2ccc(-n3ccnc3)cc2)CCN(Cc2cccn2-c2nccs2)C1 (configuration not stated)	x	56.1*	x	0.0	x
O=c1c(N=Nc2ccc(O)cc2)c(-c2ccccc2)[nH]n1-c1ccc([N+](=O)[O-])cc1	-13.3	1.4	-5.7	-70.3*	5.6
Cc1cccc(C(=O)NC(=S)Nc2ccccc2C(F)(F)F)c1	-3.5	-1.0	7.4	-28.9	7.9
CCOC(=O)Cn1c(=O)n(C2CCCCC2)c2nc(-c3ccc(C(C)C)cc3)nc(C(N)=O)c21	0.1	4.0	-51.3*	x	-0.5
N#CC1=C(S)N(c2ccccc2)C(c2ccc(-c3ccc(Cl)c(Cl)c3)o2)NC1=O (configuration not stated)	-1.1	2.7	-16.7	-1.6	62.5*
Cc1ccccc1NC(=O)Cn1nnc(C(=O)NCc2cccs2)c1N	-0.9	2.0	-12.9	x	0.9
COc1ccc(S(=O)(=O)N(C)C[C@@H]2OCCCC[C@H](C)Oc3ccc(NC(=O)Nc4ccc(C(F)(F)F)cc4)cc3C(=O)N([C@H](C)CO)C[C@H]2C)cc1	x	-5.8	x	-20.5	x
Cc1oc(-c2ccc(C(=O)NCc3ccc(F)cc3)cc2)nc1CS(=O)c1ccccc1 (configuration not stated)	-0.1	9.7	0.4	x	1.3

Bioassay records deposited in PubChem by National Center for Advancing Translational Sciences (NCATS).
